Compound activity: PubChem, National Center for Advancing Translational Sciences (NCATS)
PKM2 inh: inhibitors of human pyruvate kinase M2; P14618; purified PKM2, ATP generation, Kinase-Glo luminescence; Potency, µM (doses to about 57.5 µM), usual class: inhibitors; 260,000 tested, 0.058% active; further: nearly all actives have a fitted effect of over 60% in size
Target sequence (P14618 whole entry, looked up): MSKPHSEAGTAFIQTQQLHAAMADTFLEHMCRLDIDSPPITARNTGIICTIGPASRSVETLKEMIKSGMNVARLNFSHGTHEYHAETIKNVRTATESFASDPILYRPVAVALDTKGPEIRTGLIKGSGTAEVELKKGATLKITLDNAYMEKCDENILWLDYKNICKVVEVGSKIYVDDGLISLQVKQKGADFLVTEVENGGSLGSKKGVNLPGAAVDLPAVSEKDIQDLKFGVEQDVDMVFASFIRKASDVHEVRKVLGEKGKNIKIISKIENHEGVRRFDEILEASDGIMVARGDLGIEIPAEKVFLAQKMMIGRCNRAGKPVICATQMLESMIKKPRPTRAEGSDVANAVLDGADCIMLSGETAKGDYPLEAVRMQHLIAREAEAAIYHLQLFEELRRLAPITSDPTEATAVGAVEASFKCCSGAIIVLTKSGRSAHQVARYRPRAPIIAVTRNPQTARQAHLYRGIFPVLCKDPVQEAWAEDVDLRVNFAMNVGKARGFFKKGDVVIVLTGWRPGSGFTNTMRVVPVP
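Coupled luciferase luminescence (Kinase-Glo) detects ATP generated from 0.1 mM ADP and 0.5 mM PEP in imidazole buffer pH 7.2 with KCl, MgCl2; 1 h at room temperature. Enzyme at intermediate activity; normalized to uninhibited and no-enzyme controls.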
PKM2 inh CRC: confirmation of human pyruvate kinase M2 inhibitors, concentration-response; shares compounds with PKM2 inh; purified hPK-M2, Kinase-Glo ATP luminescence, 1 h; Potency, µM (titrated, usually from 57.5 µM), hits mostly inhibitors; 55 tested, 50% active
PKM2 FLuc cs: blocks firefly luciferase, flagging PKM2 inhibitor artifacts; shares compounds with PKM2 inh; Kinase-Glo firefly luciferase, luminescence, 8 min; Potency, µM (highest dose often 57.5 µM), actives largely listed as inhibitors; 55 tested, 30% active
PKM2 inh LDH: blocks human pyruvate kinase M2 in LDH-coupled assay; shares compounds with PKM2 inh; purified hPK-M2, LDH-coupled NADH fluorescence kinetic; Potency, µM (series often up to 57.5 µM), most hits filed as inhibitors; 55 tested, under 10 active
Numbers stand for hits; n = inactive; u = inconclusive. This excerpt belongs to a sample that is enriched for hits. The call rests on the fitted dose curve; in most records, active means well fitted curve in the direction sought with a large enough effect; inconclusive means small, poorly fitted or top-dose-only effect, or another doubt; inactive means no such curve, though single readings can be large; an effect the other way counts as inactive or inconclusive.

SMILES	PKM2 inh	others
Cc1ccccc1N(CC(=O)NC1CCCC1)C(=O)c1csnn1	n
O=C1NC(=O)C(=Cc2coc3ccc(O)cc3c2=O)C(=O)N1	n
O=c1c2ccccc2[se]n1-c1ccccc1	6.3µM	PKM2 inh CRC=5.8µM;PKM2 FLuc cs=21µM;PKM2 inh LDH=u
O=C1c2ccccc2C(=O)N1SC1CCCCC1	n
Nn1c(COc2ccc(Cl)cc2)n[nH]c1=S	n
